ELG1 genotoxic: induces genotoxicity in HEK293T cells with luciferase-tagged ELG1; HEK293T ELG1-luciferase reporter, luminescence, 16 h; Potency, µM (highest dose often 46 µM), hits mostly activators; 330,000 compounds, 1.3% hits; AID 504466; further: nearly all actives have a fitted effect of over 60% in size
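HEK293T cells expressing luciferase-tagged ELG1 were exposed to compound or DMSO vehicle for 16 hr at 37 °C and 5% CO2. Luciferase activity was then measured with ONE-Glo after 30 min at room temperature.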
FLuc counter: counter-screen for miR-21 project: firefly luciferase inhibitors or activators; P08659; purified FLuc, Km substrates, luminescence inhibition; Potency, µM (titrated, usually from 57.5 µM), usual class: inhibitors; 360,000 compounds, 6.9% hits; AID 588342; further: nearly all actives have a fitted effect of over 55% in size
Target sequence (P08659 whole entry, looked up): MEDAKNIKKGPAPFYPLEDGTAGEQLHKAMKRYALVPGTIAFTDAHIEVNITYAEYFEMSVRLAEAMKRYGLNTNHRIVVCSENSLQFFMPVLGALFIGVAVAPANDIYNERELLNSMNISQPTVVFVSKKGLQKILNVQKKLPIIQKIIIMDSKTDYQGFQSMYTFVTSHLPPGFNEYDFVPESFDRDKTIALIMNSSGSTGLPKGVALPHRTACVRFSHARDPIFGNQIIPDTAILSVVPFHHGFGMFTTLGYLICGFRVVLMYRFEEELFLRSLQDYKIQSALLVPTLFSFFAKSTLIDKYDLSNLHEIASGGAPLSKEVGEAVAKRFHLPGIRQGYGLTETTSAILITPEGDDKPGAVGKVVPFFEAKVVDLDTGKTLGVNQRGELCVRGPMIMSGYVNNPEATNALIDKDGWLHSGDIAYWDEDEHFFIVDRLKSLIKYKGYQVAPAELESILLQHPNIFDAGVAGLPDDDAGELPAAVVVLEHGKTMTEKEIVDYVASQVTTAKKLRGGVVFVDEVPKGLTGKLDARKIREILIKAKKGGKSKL
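Purified P. pyralis luciferase (10nM final) with 10uM D-luciferin and 10uM ATP (Km levels) in 50mM Tris acetate pH 7.5, 10mM Mg acetate, 0.01% Tween-20, 0.05% BSA; qHTS 6-point titration, ~60 µM downward; luminescence read.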
Rab9 prom act: Rab9 promoter activation. AID 485297. Potency, µM (highest dose often 9.22 µM), hits mostly activators. 320,000 compounds, 2.8% hits. Huh7 Rab9 promoter-luciferase reporter, luminescence, 24 h; further: nearly all actives have a fitted effect of over 60% in size
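Promoter activation is measured as luciferase luminescence in Huh7 cells stably transfected with a Rab9 promoter–luciferase construct, following 24 h compound exposure at 37 °C and 10 min reagent incubation at ambient temperature.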
SMN2 splice up: increases expression of the SMN2 splice variant; HEK293 SMN2-luciferase splicing reporter, luminescence, 30-36 h; Potency, µM (series often up to 46.1 µM), most hits filed as activators; 210,000 compounds, 2.8% hits; AID 1458; further: nearly all actives have a fitted effect of over 55% in size
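HEK293 cells carry an SMN2 […]–luciferase reporter in which exon 7 inclusion puts luciferase in frame. Cells were plated 10-12 h before compound addition, then incubated 30-36 h at 37C. ONE-Glo luminescence was read; sodium butyrate at 4.5 mM final served as control.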
Luc counter: blocks Kinase-Glo luciferase, a counter-screen artifact; 200,000 compounds, 0.28% hits; Kinase-Glo luciferase, ATP luminescence, 8 min; Potency, µM (highest dose often 38.3 µM), hits mostly inhibitors; Q27757; further: nearly all actives have a fitted effect of over 60% in size
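Substrate mix (final 50 mM imidazole pH 7.2, 50 mM KCl, 7 mM MgCl2, 10 uM ATP, 0.01% Tween 20, 0.05% BSA) plus pin-tool compound, then Kinase-Glo detection mix; 8 min ambient, luminescence read.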
NPC1 promoter act: NPC1 promoter activation. Potency, µM (top dose mostly 9.22 µM), hits mostly activators. 320,000 compounds, 2.4% hits. Huh7 NPC1 promoter luciferase reporter, 24 h; further: nearly all actives have a fitted effect of over 60% in size
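Stable NPC1-promoter luciferase Huh7 line; cpd (DMSO) 24 h, 37 °C, 5% CO2; Amplite luciferase reagent 10 min RT; luminescence readout. qHTS format.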
Hits are given with their value; n = inactive; u = inconclusive; x = not tested or not shown; [ ] = dose if it differs, or a comment. An excerpt weighted towards active compounds, which were near 7.5% of everything screened. The call rests on the fitted dose curve; in most records, active means well fitted curve in the direction sought with a large enough effect; inconclusive means small, poorly fitted or top-dose-only effect, or another doubt; inactive means no such curve, though single readings can be large; an effect the other way counts as inactive or inconclusive.

SMILES	ELG1 genotoxic	FLuc counter	Rab9 prom act	SMN2 splice up	Luc counter	NPC1 promoter act
COc1cccc(CN(C)C(=O)c2ccc3c(=O)n4c(nc3c2)CCC4)c1	n	n	n	x	x	n
N/C(=N\OC(=O)C1CCCCC1)c1ccc(Br)cc1	u	9.53µM	u	x	x	n
O=C(COc1ccccc1C(=O)c1cnn(-c2ccccc2)c1)Nc1ccc2ccccc2c1	n	1.5µM	u	13µM	n	u
Cc1ccc2oc(/N=C(\N)NC(=O)C(C)(C)C)nc2c1	n	0.076µM	n	x	x	n
CCc1ccc(Sc2cc(C(=O)O)c3ccccc3n2)cc1	x	15µM	x	x	x	x
CCN(CC1CCCN(CCc2cccc(OC)c2)C1)C(=O)c1ccoc1C (stereo not drawn)	n	n	n	x	x	n
CCOc1ccc(Cl)cc1S(=O)(=O)n1nnc2ccccc21	n	n[2.3 µM]	n	25µM	n	n
COc1ccc(N=CC2=C(O)c3ccccc3C2=O)cc1	u	0.15µM	0.32µM	4µM	4.5µM	0.71µM
CC1(c2ccccn2)Nc2ccccc2-c2nc3ccccc3n21 (stereo not drawn)	n	u	n	n	n	n
Cc1ccc(NC(=O)COc2ccccc2C(N)=O)cc1S(=O)(=O)N1CCCCCC1	n	23.9µM	n	x	x	n
COc1ccc(Nc2nc3ccc(OC)cc3s2)cc1	u	10.7µM	2.24µM	12.6µM	n	u
CCOC(=O)c1cnc2c(C)c(C)ccc2c1Nc1ccc(S(=O)(=O)Nc2ncccn2)cc1	n	19µM	n	u	n	n
CSCCC(NC(=O)OC(C)(C)C)C(=O)Oc1ccc2c(=O)c(-c3ccc4c(c3)OCCO4)coc2c1 (stereo not drawn)	u	10.7µM	0.794µM	17.8µM	n	1.41µM
CCCCOC(=O)c1cccc(NC(=O)c2cc3ccccc3o2)c1	x	8.5µM	x	3.5µM	x	x
CCc1ccc(-c2cc(C(=O)O)c3ccccc3n2)s1	n	0.54µM	1.4µM	x	x	2µM
Cc1cccc(NC(=S)N2CCC(NC(=O)c3ccco3)CC2)c1	n	n	n	x	x	n
O=C(CSc1nccn1Cc1ccc(F)cc1)NCc1ccco1	x	n	x	x	x	x
CC(=O)n1c2ccccc2c2nc3ccccc3nc21	u	u	2.82µM	x	x	3.16µM
Cc1cccc(NC(=O)C(=O)NCC2CCCO2)c1 (stereo not drawn)	u	21µM	0.71µM	x	n	2.5µM
CCOC(=O)C1CCN(C(c2ccc(SC)cc2)c2c(O)cc(C)n(Cc3ccco3)c2=O)CC1 (stereo not drawn)	x	n	x	x	x	x
CC1=NN(C(C#N)c2ccccc2C)C(C)(C)C1 (stereo not drawn)	n	n	n	n	n	n
COc1ccccc1N1CC(C(=O)Nc2nnc(SCC(=O)N3CCOCC3)s2)CC1=O (stereo not drawn)	n	n	n	x	x	n
COc1ccc(/C=C/c2nc3ccccc3c(=O)o2)cc1	0.82µM	0.6µM	0.089µM	x	x	u
Cc1cc(C)c(NC(=O)c2sc3nc(C)cc(C)c3c2N)c(C)c1	x	n	x	n	x	x
CCN(CC)c1ccc2nc3ccc(N)cc3[n+](-c3ccccc3)c2c1	n	13µM	n	x	x	n
SMILES	ELG1 genotoxic	FLuc counter	Rab9 prom act	SMN2 splice up	Luc counter	NPC1 promoter act
O=C(Cc1ccc(Br)cc1)OCC(=O)N1CCOCC1	n	x	x	x	x	x
O=C(N/N=C/c1ccco1)c1cc(C2CC2)nc2ccccc12	n	n	n	n	n	n
COc1ccc(NC(=O)Nc2c(SC)nsc2SC)cc1	n	n	n	n	n	n
CCN1CCN(S(=O)(=O)Cc2ccccc2Cl)CC1	n	n	n	x	x	n
Cc1ccc(C)c(CNC(=O)c2ccc3c(c2)nc2n3CCCCC2)c1	x	15µM	x	x	x	x
CCOc1ccc(N2Cc3ccccc3C2)cc1	23µM	12µM	3.5µM	u	n	u
CC(=O)Nc1cccc(C(=O)N/N=C/c2c[nH]c3ccccc23)c1	n	15µM	n	x	x	n
Cc1ccc(-c2cc(C(=O)O)c3ccccc3n2)s1	u	2.69µM	n	x	x	n
Oc1ccc(Cl)cc1-c1cc(-c2cccc(Br)c2)n[nH]1	n	n	n	n	n	n
CCCCOC(=O)Nc1cccc(C(=O)OCC)c1	u	u	0.316µM	u	n	0.224µM
Cn1c(C(=O)NCc2cccs2)cc2oc3ccccc3c21	n	13µM	u	4.5µM	n	n
COc1cccc(-c2cc(C(=O)N3CCN(c4ncccn4)CC3)c3ccccc3n2)c1	n	u	n	35µM	n	n
Cc1cc(NC(=O)C(C)SCC(=O)N(C)CC(=O)Nc2ccc(Br)cc2C)no1 (stereo not drawn)	n	n	n	x	x	n
O=S(=O)(c1cccc2nsnc12)N1CCc2ccccc21	u	21µM	3.5µM	u	n	u
Cc1ccc(S(=O)(=O)NCCc2cn3nc(C)c(C)nc3n2)cc1C	n	n	n	x	x	n
Cc1occc1C(=O)N/N=C/c1ccc(OCc2ccccc2)cc1	u	u	2.8µM	x	x	u
COc1ccc(C2CC(=O)c3c([nH]c(C(=O)OC4CCCCCC4)c3C)C2)cc1 (stereo not drawn)	x	n	x	n	x	x
CCN=c1scc(C)n1/N=C/c1cc(Br)c(O)c(Br)c1	n	19µM	n	u	n	n
Cc1cc(C(=O)N/N=C/c2ccco2)n[nH]1	n	n	n	n	n	n
c1ccc2c(c1)nc(Nc1ccc(N3CCCCC3)cc1)c1nncn12	n	4.8µM	n	x	x	n
C#CCNC(=O)/C=C/c1ccc(C)cc1	u	11µM	4µM	13µM	n	3.2µM
CC(=O)N(C)c1nnc(-c2ccccn2)s1	u	u	n	20µM	n	n
O=C1/C(=C/c2ccccn2)COc2ccccc21	n	8.5µM	n	n	n	n
O=C(NCCc1ccc(Cl)cc1)Nc1cccc(Cl)c1	n	u	n	n	n	n
COc1ccc(NC(=O)c2cc(-c3cc(C)ccc3O)n[nH]2)cc1Cl	n	n	n	n	n	n
SMILES	ELG1 genotoxic	FLuc counter	Rab9 prom act	SMN2 splice up	Luc counter	NPC1 promoter act
Nc1nn(-c2ccccc2)c2ccc([N+](=O)[O-])cc12	n	17µM	n	x	x	n
Cn1cnnc1SCC(=O)NC1CCCC1	n	n	n	x	x	n
Cc1nn(C2CCS(=O)(=O)C2)c(C)c1CN(C)C(=O)c1ccc(S(=O)(=O)N(C)C)cc1 (stereo not drawn)	n	x	x	x	x	x
O=C(COc1ccc2ccccc2c1Br)N1CCCC1	u	u	u	x	x	n
Cc1cc(N)n(-c2ccccc2C)n1	n	n	n	n	n	n
CCCOC(=O)c1cc(NC(=O)/C=C/c2ccccc2)ccc1O	n	15.1µM	n	x	n	n
Cc1cccc(NC(=O)Nc2ccc(F)cc2)n1	n	8.5µM	u	n	x	u
O=C(/C=C/c1cccc(Br)c1)NCc1ccncc1	n	n	n	n	n	n
C/C(=N\Nc1nncc2ccccc12)c1ccc(O)cc1	n	0.953µM	0.708µM	x	x	1.26µM
c1ccc2sc(NC3=NCN(CC4CCCO4)CN3)nc2c1 (stereo not drawn)	n	n	n	n	n	n
COCCCNC(=S)NNC(=O)c1ccc2c(c1)OCO2	n	n	n	n	n	n
